# Pf growth 48h: P. falciparum growth inhibition at 48 hours (one generation); P. falciparum luciferase growth in erythrocytes, 48 h; Potency, µM (top dose mostly 28.7 µM), for inactives: at the top dose activity change, negative = inhibition, most hits filed as inhibitors; actives 5.9% (n = 310,000); AID 504832; note: potency is the fitted concentration of half-maximal effect; % is set by controls: 0 for no effect and ±100 for the full control effect
#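 Erythrocytes infected with P. falciparum carrying an integrated firefly luciferase reporter (2% hematocrit, 0.1% parasitemia final) were exposed to compounds in RPMI 1640 with 0.5% Albumax at 37 C, 5% CO2. Growth inhibition was scored as reduced luminescence.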
# Pf growth 96h: P. falciparum growth inhibition at 96 hour, primary screen for plastid delayed-death inhibitors; P. falciparum luciferase reporter growth, 96 h; Potency, µM (doses to about 28.7 µM), without a hit: at the highest dose activity change, negative = inhibition, most hits filed as inhibitors; actives 6.9% (n = 320,000); AID 504834; note: potency is the fitted concentration of half-maximal effect; % is set by controls: 0 for no effect and ±100 for the full control effect
#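 P. falciparum expressing integrated firefly luciferase grown in erythrocytes (2% hematocrit, 0.05% parasitemia final) with compounds for 96 hours at 37 C, 5% CO2. Growth inhibition read as loss of luminescence after adding luciferase detection reagent.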
# Shiga toxin inh: blocks Shiga toxin action in Vero cells; Vero cells, Shiga toxin protein synthesis inhibition reporter; inhibition, % at 38.7 µM; actives 9.2% (n = 290,000); AID 2315; in the data active = inhibition mostly above about 28%, no sharp cut-off; inactive = mostly below about 43%; note: 0% is about no effect
# Cycloheximide cs: affects cycloheximide protein synthesis inhibition readout, counter-screen; cell reporter, cycloheximide protein synthesis inhibition counterscreen; max response, %; AID 2314; actives 12% (n = 300,000); in the data active = max response mostly above about 13%, no sharp cut-off; inactive = mostly below about 14%; note: read at 38.3 µM for the half of the compounds with a filed dose; 0% is about no effect
# The depositor's hits bear a star; ? = inconclusive; . = no result given; [ ] = dose if it differs, or a comment. This is a sample that favours compounds with a hit; in the whole collection about 21% have one here. Unless noted, calls come from the whole dose curve; as a rule, active = well fitted inhibition curve with a large enough effect; inconclusive = small, poorly fitted or top-dose-only effect, or another doubt; inactive = no such curve, though single readings can be large or run the other way.
SMILES,Pf growth 48h,Pf growth 96h,Shiga toxin inh,Cycloheximide cs
Cc1cc(NC(=O)c2c(F)cccc2F)n(-c2nc3ccccc3[nH]2)n1,7.4µM*,-94%,19,3
CCOC(=O)c1c(NC(=O)CN2C(=O)NC(C)(c3ccc(Cl)cc3)C2=O)sc(C(=O)NC)c1C (stereo not drawn),8.3µM*,4.7µM*,-1,1
Clc1ccc(SCCCCN2CCNCC2)cc1,?,12µM*,65,39*
C(=N\N=C\c1cccnc1)/c1cccnc1,?,?,26*,40*
CN(C)S(=O)(=O)c1ccc2c(c1)nc(CCC(=O)Nc1ccc(N3CCOCC3)cc1)n2C,?,-12%,10,-1
COc1ccc(-n2nc(C(=O)O)cc2-c2ccccc2)cc1,0%,0%,-2,-3
CCS(=O)(=O)N1CCC(C(=O)NCc2ccc(OC)cc2)CC1,14%,5.9µM*,17,-2
O=C(COC(=O)C1C2CC3OC(=O)C1C3C2)Nc1ccccc1 (stereo not drawn),9%,?,17,16*
Cc1cnc(C(=O)NCCc2ccc(C(F)(F)F)cc2)cn1,23%,7%,-8,1
COC(=O)c1ccc(Nc2nc3ccc(C)cc3n3cnnc23)cc1,100%,-11%,51,17
CCOC(=O)Cn1c(S(=O)(=O)Cc2cccc(F)c2)nc(-c2ccccc2)c1-c1ccccc1,8.3µM*,5.9µM*,9,7
COc1ccc(C2C(C(=O)NCCN3CCOCC3)c3ccccc3C(=O)N2C2CCCCC2)cc1 (stereo not drawn),?,18%,-4,-3
CCCCOC(=O)n1c(=S)oc2cc(Cl)ccc21,23%,41%,101*,24*
Cc1cc(C)c(NC(=O)C2CCCN(S(=O)(=O)c3c(C)noc3/C=C/N(C)C)C2)c(C)c1 (stereo not drawn),?,13µM*,1,-1
CN1C(=O)C(C)(C)c2cc(S(=O)(=O)N3CCC(C(=O)NCc4ccccc4Cl)CC3)ccc21,?,0%,9,1
CCOc1ccccc1N1CCN(S(=O)(=O)c2cc(C)ccc2OC)CC1,-36%,?,64*,51*
CCCC(=O)N/C(N)=N/c1nc2ccccc2o1,273%,421%,87*,51*
OCCNc1nc2ccccc2n1CCN1CCCCC1,-6%,-19%,6,-5
CCOc1ccc(NC(=O)CN2C(=O)C3CC=CCC3C2=O)cc1 (stereo not drawn),46%,0%,62,27*
COc1ccc(NC(C)=O)cc1CNC(=O)COc1ccccc1C(=O)Nc1cccc(C)c1C,-19%,23%,.,1
CN(CC1COc2ccccc2O1)C(=S)Nc1ccccc1F (stereo not drawn),6%,-14%,25,8
O=C(Nc1nc2ccccc2s1)c1cc2c(s1)-c1ccccc1OC2,.,?,30,-1
Cc1cc(NC(=O)C2CC2)ncc1NC(=O)c1ccccn1,33%,24%,71*,40*
c1ccc(Nc2nc(N3CCCC3)nc(N3CCCC3)n2)cc1,.,12µM*,-3,-3
O=C(Cc1ccc(Cl)cc1)Nc1cccc(-c2nnc(-c3ccco3)o2)c1,?,-29%,-3,3
SMILES,Pf growth 48h,Pf growth 96h,Shiga toxin inh,Cycloheximide cs
CN(CCCNC(=O)CCC(=O)N1CCOc2ccc(Cl)cc21)Cc1ccccc1,3%,15µM*,-2,1
COc1ccc(NC(=O)c2ccccc2F)cc1Cl,.,2%,35*,29*
Cc1ccc(CCNC(=O)CN2C(=O)COc3ccc(S(=O)(=O)N4CCOCC4)cc32)cc1,4%,-23%,-11,-9
CCCCn1c(N)c(N(C)C(=O)c2ccc(Br)o2)c(=O)[nH]c1=O,4%,16%,.,.
O=S1(=O)c2cccc3cccc(c23)N1Cc1ccc(-c2nnco2)cc1,-12%,.,12,-9
C/C=C/c1ccc(OCC(=O)N(CCOC)c2c(N)n(CCCC)c(=O)[nH]c2=O)c(OC)c1,35%,?,.,.
COc1ccc(C2N=C(N)N=C(N)N2c2ccc(C)cc2)cc1 (stereo not drawn),.,5.9µM*,-6,-1
Clc1ccc(-c2nnc(-c3ccccc3)o2)c(Cl)c1,135%,194%,119,51*
CC(C)(C)C1(C)OC(=O)C(=Cc2ccc(OCC(=O)Nc3ccccc3)cc2)C(=O)O1 (stereo not drawn),-4%,1%,59*,18*
COc1ccc(-c2noc(N3CCC(C(=O)N(C)c4ccccc4)CC3)n2)cc1,?,1%,13,8.2*
CCCCCn1c(=O)[nH]c2cc(C(=O)NCCCN3CCC(C)CC3)ccc2c1=O,?,?,-10,3
CC(=O)c1cccc(OCc2cc(C(=O)N3CCC(N4CCCCC4)CC3)no2)c1,?,12%,-1,2
Cc1cc(C)n(CC(=O)N/N=C/c2ccc3c(c2)OCO3)n1,32%,3.7µM*,12,1
COc1ccc(C)cc1NC(=O)CSc1ccc(-c2sc(C)nc2C)nn1,12µM*,1%,-5,-2
COc1ccc(C(=O)NNC(=O)C2(C)CC2(Br)Br)cc1 (stereo not drawn),30%,4%,35*,26*
O=C(CS(=O)(=O)c1ccccc1)Nc1nnc(-c2cccs2)o1,-1%,0%,.,.
O=C(Cn1cnc([N+](=O)[O-])c1)NC1CCCC1,1%,13%,-2,-2
Cc1cccc(NC(=O)c2cnc3ccccn3c2=O)c1,188%,12µM*,22*,31*
CCN(CC)Cc1cc(NC2=NS(=O)(=O)c3ccccc32)ccc1OC(=O)c1ccccc1,?,9.3µM*,2,1
CC1CCCCC1NC(=O)CCCCn1c(=O)[nH]c2ccsc2c1=O (stereo not drawn),-14%,-3%,-12,-6
CC(=O)/C(C#N)=C1\NC(=O)C(Cc2ccc(C)c(Cl)c2)S1 (stereo not drawn),-19%,-24%,25,16*
CCN1C(=O)/C(=C\c2ccncc2)SC1=S,0%,39%,-5,1
CCN1CCN(c2nc3c(C)cccn3c(=O)c2/C=C(\C#N)S(=O)(=O)c2ccc(C)cc2)CC1,13%,4.1µM*,16,-4
Cc1cc(NC(=O)CCl)n(-c2nc3ccccc3s2)n1,6%,19%,24,1
O=C(NCCCNC(=O)c1c(F)cccc1F)c1c(F)cccc1F,11%[0.00184 µM],33%,-12,-3
CCOC(=O)c1c(-c2ccccc2)oc2ccc(O)c(CN3CCN(C)CC3)c12,3.7µM*,3.3µM*,-6,-3
CC(C)C(=O)Nc1nc2cc3c(cc2s1)OCO3,107%,96%,77*,26*
COCCNC(=O)C1(S(=O)(=O)c2ccccc2)CC=CC1,39%,38%,25,13*
Nc1nnc(/C=C/c2ccccc2Cl)s1,109%,144%,47*,36*
CC(C)NC(=O)CN(C(=O)CCC(=O)Nc1nccs1)c1ccc(C(C)C)cc1,-27%,0%,-5,-2

# Screens from PubChem BioAssay.
